Compound activity: PubChem BioAssay, several laboratories
Hits are enriched below; roughly 3.9% of the tested compounds scored in any of these assays.
HIF act: HIF pathway transcriptional activation | U2OS HRE-luciferase reporter, luminescence; normalized: DMSO 0%, desferrioxamine 100% | activation, % at 7.5 µM (by protocol) | 300,000 compounds, 0.32% hits | AID 1910;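 active = mean activation of at least 10% of the iron chelator positive control signal, with at least half of replicates also reaching 10%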
sPLA2-III inh: Inhibits HGIII-sPLA2 liposome hydrolysis, primary screen; Q9NZ20; QFRET BODIPY PC-A2 liposome hydrolysis, fluorescence; inhibition, % at 12.2 µM; 370,000 compounds, 0.56% hits; AID 743126;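 active = inhibition above mean plus 3 SD of compounds lying within the high and low control bounds, cut at about 19% in these data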;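 note: 0% = median of test compound wells and 100% = no enzyme DMSO wells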
PLCb3 inh: inhibitors of human phospholipase C beta3; Q01970; Purified PLC-beta3, fluorogenic substrate, fluorescence; inhibition, % at 12.2 µM; 370,000 compounds, 0.18% hits; AID 720704; in the data active = inhibition above about 11%;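 note: 0% = median of compound wells on plate and 100% = full blocker control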
CR mimetic SO: yeast age-related superoxide inhibition as caloric restriction mimetic. S. cerevisiae aged cells, superoxide DHE fluorescence; stronger effect = lower value. 330,000 compounds, 0.18% hits. superoxide response (% of plate mean), % at 10 µM;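 active = superoxide response under a set limit, about three screen SD below normal, cut at about 65% in these data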;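 note: yeast aged for seven days with compound at 30 °C before DHE staining; 100% = average MFI of all compound-treated wells on the plate with controls excluded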
PLC-gamma1 inh: inhibitors of human phospholipase C gamma1. P19174. purified PLC-gamma1, fluorogenic substrate, fluorescence. inhibition, % at 12.2 µM. 370,000 compounds, 0.84% hits. AID 720700; in the data active = inhibition above about 9.5%
AHR act: activates the human aryl hydrocarbon receptor; AHR-responsive luciferase reporter cells, luminescence; activation, % at 5 µM; 320,000 compounds, 2.5% hits; AID 2796; in the data active = activation above about 47%;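 note: 0% = vehicle wells and 100% = reference agonist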
AHR act cf: human AHR activation, confirmation; 2,300 compounds, 87% hits; AID 2845; activation, % at 9 µM; shares compounds with AHR act; human cells, AHR-responsive luciferase reporter, luminescence; in the data active = activation above about 49%;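 note: HepG2 hepatoma cells carrying a DRE-driven firefly luciferase reporter; 0% = vehicle wells and 100% = reference agonist wells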
PXR counter: PXR activation, counter-screen for AHR activators; 2,300 compounds, 88% hits; AID 434939; activation, % at 11.6 µM; shares compounds with AHR act; cell-based PXR reporter, luciferase luminescence; in the data active = activation above about 11%;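 note: human hepatoma DPX-2 cells expressing full-length human PXR; 0% = DMSO and 100% = reference agonist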
Target sequence (O75469 whole entry, looked up): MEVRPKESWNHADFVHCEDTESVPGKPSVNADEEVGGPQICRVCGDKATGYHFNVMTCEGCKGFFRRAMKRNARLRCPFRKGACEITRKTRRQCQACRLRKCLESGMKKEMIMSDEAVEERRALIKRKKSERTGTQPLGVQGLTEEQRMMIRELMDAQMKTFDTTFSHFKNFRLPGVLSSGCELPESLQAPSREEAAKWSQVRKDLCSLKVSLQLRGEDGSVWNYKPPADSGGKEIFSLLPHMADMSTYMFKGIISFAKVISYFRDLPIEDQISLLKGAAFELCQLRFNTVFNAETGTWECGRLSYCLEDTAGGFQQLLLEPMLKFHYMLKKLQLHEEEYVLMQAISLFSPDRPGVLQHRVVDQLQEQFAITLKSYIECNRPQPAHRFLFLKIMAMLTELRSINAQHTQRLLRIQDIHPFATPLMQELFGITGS
An asterisk follows results filed as active; / = no result given.

SMILES	HIF act	sPLA2-III inh	PLCb3 inh	CR mimetic SO	PLC-gamma1 inh	AHR act	AHR act cf	PXR counter
Cc1ccc(-c2[nH]ncc2/C=N/n2c(COc3ccccc3C)nc3ccccc3c2=O)cc1	-3.1	-1.9	0.6	95.7	1.0	25.4	/	/
C=CCNC(=S)N/N=C/c1ccc(-c2ccc(Br)cc2)o1	2.6	8.8	-77.1	101.0	-56.8	80.6*	132.3*	18.9*
Cc1ccc2c(c1)C1C=CCC1C(C(=O)O)N2 (stereo not given)	-0.1	/	/	103.0	/	2.1	/	/
COc1ccc(C(=O)N/C(=C\c2cn(C)c3ccccc23)C(=O)OCC(C)C)cc1	-0.1	-49.6	0.8	97.0	-0.5	89.6*	60.1*	136.6*
O=C(Nc1ccc(F)c(Cl)c1)c1cncs1	0.8	2.7	-1.4	102.3	3.1	100.8*	95.3*	25.5*
O=C(NCc1ccccc1Cl)c1cnn2cccnc12	-0.2	3.5	-120.0	107.7	-82.0	12.4	/	/
Cc1cc(NC(=O)c2c(-c3c(F)cccc3Cl)noc2C)no1	-0.2	-0.5	-3.8	110.8	-33.2	-0.7	/	/
Cc1nn(-c2ccccc2)c2sc(C(=O)NCC3CCCO3)cc12 (stereo not given)	/	-6.9	-10.7	/	-11.3	/	/	/
c1ccc(OCCOc2ncnc3sccc23)cc1	2.1	-0.3	5.3	79.9	0.7	137.6*	121.4*	45.0*
NNC(=O)c1ccccc1-n1cccc1	0.4	-6.7	-4.5	104.4	-3.9	120.8*	5.2	9.7
O=C(Nc1nc2ncccn2c1-c1ccc(F)cc1)c1ccccc1	/	7.7	-151.7	/	-124.8	/	/	/
CCn1nc(C)c(CN2CCC(n3nccc3NC(=O)Cc3ccccc3)CC2)c1C	0.2	4.3	-8.4	89.2	-1.5	1.6	/	/
Cc1cccc(-c2nsc(SCC(=O)Nc3ccc4c(c3)OCO4)n2)c1	1.8	-10.8	3.5	101.0	2.8	105.2*	21.4	15.8*
Nc1ccccc1C(=O)NNc1c2ccccc2nc2ccccc12	1.9	1.8	-232.3	98.5	-154.0	95.8*	105.2*	63.7*
Cc1cc(NCCCN2CCOCC2)n2ncc(-c3ccc(Cl)cc3)c2n1	1.6	0.2	-304.6	87.0	-219.9	26.0	/	/
Cn1c(-c2ccc(Cl)cc2)ccc(C#N)c1=O	-0.1	-0.4	-2.6	100.0	-3.5	99.7*	103.7*	13.7*
CC12CCC(=O)N1C(C(=O)Nc1nc3c(F)cc(F)cc3s1)CS2 (stereo not given)	0.2	-1.5	-7.5	95.7	0.7	97.4*	79.3*	151.5*
O=C(Nc1nccs1)c1cccnc1	1.0	3.0	1.5	91.3	1.3	0.9	/	/
O=C(c1ccc(-c2nc3ccccc3s2)o1)N1CCN(c2ccccc2O)CC1	1.1	-13.3	-20.2	102.1	-5.4	89.2*	85.3*	37.4*
COc1ccc(-c2csc(Nc3cccc(C)n3)n2)cc1	4.0	-0.4	-5.9	103.5	5.0	87.9*	96.5*	19.0*
COc1ccc(C)cc1NC(=O)C(OC(=O)CNC(=O)c1ccc(Oc2ccccc2)cc1)c1ccccc1 (stereo not given)	0.1	-4.2	0.0	74.0	-1.0	94.9*	71.1*	19.6*
Fc1ccccc1SCc1nnc(-c2ccccc2Br)o1	0.6	-9.0	4.0	103.0	4.1	-3.9	/	/
COc1ccc(-c2csc(NC(=O)CSc3nc(C)cs3)n2)cc1	1.5	-18.6	-2.5	107.0	0.9	10.4	/	/
Cc1ccccc1OCc1nc2ccccc2c(=O)n1/N=C/c1c[nH]c2ccccc12	0.1	3.6	-3.6	109.4	-1.0	85.5*	35.4	88.8*
CC(/C=N/n1c(-c2ccco2)n[nH]c1=S)=C\c1ccco1	0.2	4.6	3.0	108.0	0.2	1.6	/	/
O=C(CCc1ccccc1)N[C@H]1[C@H](OCc2ccccc2)CCC[C@@]12C(=O)N(Cc1ccccc1)c1ccc(-c3ccccn3)cc12	/	1.7	-0.3	/	3.3	/	/	/
Cn1ccs/c1=N\C(=O)Nc1cccc(C(F)(F)F)c1	2.1	3.1	1.2	136.0	3.5	106.5*	111.0*	60.4*
CC(C)c1ccc(C(C(=O)NC2CCCCC2)N(C(=O)c2ccccn2)c2cccnc2)cc1 (stereo not given)	-1.6	7.3	-1.3	96.0	1.9	-1.0	/	/
O=C(Nc1cccnc1)Nc1cc(Cl)cc(Cl)c1	0.2	-12.2	0.7	90.8	2.1	113.0*	61.8*	/
